This is a sample that favours compounds with a hit; in the whole collection about 3.2% have one here.
AMA1-RON2 inh – qHTS for Inhibitors of AMA1-RON; Towards Development of Antimalarial Drug Lead: Primary Screen; AlphaScreen AMA1-biotinylated RON2 peptide binding; Plasmodium falciparum AMA1 (3D7) - RON2 peptide interaction; Potency, µM (doses to about 58.2 µM), for the others: at the highest dose activity change, negative = inhibition, usual class: inhibitors; actives 0.2% (n = 360,000);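 further: 0% = vehicle wells and -100% = peptide control; nearly all actives have a fitted effect of over 45% in size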
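AMA1 (3D7) with his tag at 25 nM final met compounds first, then biotinylated RON2 peptide at 25 nM; detection used donor plus acceptor beads, 10 µg/mL apiece, read by AlphaScreen after 30 min at room temperature.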
TbPYK inhibitor – qHTS of Trypanosoma Brucei Inhibitors; pyruvate kinase (Trypanosoma brucei), Q57TT1; TbPYK enzyme, Kinase-Glo Plus ATP luminescence, 45 min; Potency, µM (series often up to 76.8 µM), for inactives: at the highest dose activity, negative = inhibition, actives largely listed as inhibitors; actives 0.12% (n = 410,000); AID 624173, 2012; further: nearly all actives have a fitted effect of over 50% in size
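Quantitative HTS: titrated library compounds versus trypanosomal pyruvate kinase in TEA buffer (pH 7.2) containing KCl, MgCl2, BSA and Tween-20. Reactions were initiated with ADP, 130 uM final. Kinase-Glo Plus luminescence was read after 45 min at RT.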
LmPK inh – qHTS Assay for Inhibitors of Leishmania Mexicana Pyruvate Kinase (LmPK). Q27686. purified LmPK, Kinase-Glo ATP luminescence, 1 h. Potency, µM (doses to about 57.5 µM), for the others: at the highest dose activity change, negative = inhibition, hits mostly inhibitors. actives 0.37% (n = 290,000)
Target sequence (Q27686 whole entry, looked up): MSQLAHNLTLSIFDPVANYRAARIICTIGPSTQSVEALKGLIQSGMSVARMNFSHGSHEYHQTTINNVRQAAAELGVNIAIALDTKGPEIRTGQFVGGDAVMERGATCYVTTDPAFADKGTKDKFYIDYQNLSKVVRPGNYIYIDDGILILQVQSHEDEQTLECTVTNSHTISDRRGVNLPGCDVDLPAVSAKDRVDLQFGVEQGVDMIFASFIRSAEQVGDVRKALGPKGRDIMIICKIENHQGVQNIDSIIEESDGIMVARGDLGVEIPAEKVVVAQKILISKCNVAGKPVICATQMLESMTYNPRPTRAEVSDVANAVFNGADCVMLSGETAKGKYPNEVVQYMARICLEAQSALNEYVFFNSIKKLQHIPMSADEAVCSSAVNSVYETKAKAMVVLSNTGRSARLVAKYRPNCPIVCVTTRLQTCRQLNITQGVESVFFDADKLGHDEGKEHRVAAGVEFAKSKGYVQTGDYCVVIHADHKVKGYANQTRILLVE
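ATP generated from ADP (0.1 mM) and PEP (0.5 mM) by 0.1 nM LmPK over 1 h at room temperature (pH 7.2 imidazole buffer) was detected by coupled luciferase luminescence. Values were normalized to uninhibited and no-enzyme wells.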
RE007 growth inh – qHTS Assay for Inhibitors of the HIV-1 protein Vpr. S. pombe RE007 Vpr strain, BacTiter-Glo ATP luminescence, 24 h. Potency, µM (highest dose often 92.2 µM), without a hit: at the top dose activity change, negative = less growth, hits mostly inhibitors. actives 0.21% (n = 360,000). AID 651644, 2012; active means well fitted falling curve with a large enough effect; inconclusive means small, poorly fitted or top-dose-only effect; inactive means no such curve, though single readings can be large or run the other way; further: nearly all actives have a fitted effect of over 50% in size
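Fission yeast RE007 carrying one integrated HIV-1 vpr copy, seeded at OD 0.01 in PMG+AL medium with 23 nL pinned compound. Grown 24 h at 30 degrees; viability read by BacTiter-Glo luminescence after 5 min.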
Sm TGR inh – qHTS Assay for the Inhibitors of Schistosoma Mansoni Peroxiredoxins. purified TGR, DTNB reduction, TNB absorbance 405 nm. Potency, µM (top dose mostly 114 µM), for inactives: top-dose activity change, negative = inhibition, hits mostly inhibitors. actives 3% (n = 360,000). AID 485364, 2010; further: nearly all actives have a fitted effect of over 60% in size
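Kinetic colorimetric format: TGR-catalysed, NADPH-driven DTNB reduction monitored via TNB absorbance. Enzyme dispensed at 20 nM; compound exposure 15 min at room temperature before reaction start.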
* = called active by the depositor; ? = inconclusive; / = no result shown; [ ] = remark or other dose. Unless noted, the call rests on the fitted dose curve; in most records, active means well fitted curve in the direction sought with a large enough effect; inconclusive means small, poorly fitted or top-dose-only effect, or another doubt; inactive means no such curve, though single readings can be large; an effect the other way counts as inactive or inconclusive. Unless noted, on the % scale 0 is the no-effect control and ±100 the full control effect; potency means the concentration at half of the fitted maximal effect.

SMILES	AMA1-RON2 inh	TbPYK inhibitor	LmPK inh	RE007 growth inh	Sm TGR inh
COc1cccc(C(C[N+](=O)[O-])c2c(C)[nH]n(-c3ccccc3)c2=O)c1 (stereo not drawn)	4%	-7%	10%	?	35µM*
CN1c2ccccc2N(C)C1(C)c1ccccc1	?	?	-27%	-13%	45µM*
COC(=O)c1cccc(Nc2c(-c3ccc(SC)cc3)nc3nc[nH]n23)c1	/	1%	/	/	0%
Cc1ccc(NNC2CC(=O)N(c3cccc(Cl)c3)C2=O)cc1 (stereo not drawn)	11%	0%	5%	4%	45µM*
COc1ccccc1CN1CC(C(=O)N(C)Cc2ccncc2C)CCC1=O (stereo not drawn)	5%	3%	-5%	10%	-15%
CCc1ccccc1NC(=O)CCCSc1nc(-c2ccco2)cc(C(F)(F)F)n1	/	-1%	/	/	0%
N#Cc1cnc2cc(-c3ccccc3)nn2c1N	14%	-3%	-8%	4%	-4%
COCC(C)OC(=O)c1c(N)n(Cc2ccco2)c2nc3ccccc3nc12 (stereo not drawn)	-6%	-1%	2%	-2%	10µM*
CCC1C/C(=C/c2ccco2)C(=O)/C(=C/c2ccco2)C1 (stereo not drawn)	/	/	7%	/	20µM*
COc1ccccc1OCCCN1C(=O)C(=O)c2cccc(C)c21	-1%	2%	-10%	-10%	3.2µM*
O=c1[nH]c2cc3c(cc2cc1C(c1nnnn1CC1CCCO1)N1CCCC1)OCO3 (stereo not drawn)	2%	?	-3%	6%	20%
COc1ccc(N=Cc2c(O)c3ccccc3oc2=O)cc1	14%	-16%	16µM*	-9%	-4%
CCc1ccccc1NC(=O)Nc1nnc(N(C)Cc2ccccc2)s1	/	3%	/	/	-11%
COc1ccc(N2CC(C(=O)NCc3ccco3)CC2=O)cc1 (stereo not drawn)	1%	-7%	2%	-6%	20µM*
COc1cc([N+](=O)[O-])c(OC)cc1SCc1n[nH]c(=S)n1-c1ccc(F)cc1	10%	?	?	-11%	10%
Oc1c(Cl)cc(CN2CCOCC2)c2cccnc12	-78%	-4%	/	?	1.3µM*
CN1C2CCC1/C(=C\c1ccc(F)cc1)C(=O)/C2=C/c1ccc(F)cc1	-18%	-9%	2%	-5%	-11%
CCCC(=O)NC(Oc1ccccc1Cl)C(Cl)(Cl)Cl (stereo not drawn)	0%	-8%	-2%	-7%	13µM*
CCOc1cccc(=O)c2c(C)n(Cc3ccccc3)c(C)c12	-4%	0%	-2%	-5%	/
O=C(Cn1c(=O)nc(-c2ccccc2)c2ccccc21)NCc1ccccc1Cl	/	-5%	/	/	-2%
CCCCCOc1ccc(C2SC(=O)NC2=O)cc1OCC (stereo not drawn)	/	-5%	/	/	/
CC(C)(C)NC(=O)C1CCN(c2nc3ccccc3nc2C(F)(F)F)CC1	/	-6%	/	/	5%
O=C1c2ccc(Oc3cccc([N+](=O)[O-])c3)cc2C(=O)N1c1ccccn1	-7%	-7%	5%	-2%	0%
O=c1c(C(c2ccc(F)cc2)c2c(O)nc3n(c2=O)CCCS3)c(O)nc2n1CCCS2	7%	-8%	3%	-6%	1.8µM*
Cc1cc(O)c(C(c2cccc(F)c2)N2CCN(c3ccccc3)CC2)c(=O)n1Cc1ccco1 (stereo not drawn)	/	-1%	/	/	3.2µM*
SMILES	AMA1-RON2 inh	TbPYK inhibitor	LmPK inh	RE007 growth inh	Sm TGR inh
CCOC(=O)N1C(=O)[C@](CC)(c2ccccc2)N1C(=O)OCC	-2%	-8%	-5%	3%	2.8µM*
O=C(/C=C/Nc1ccc(F)cc1F)c1ccco1	-4%	?	10µM*	-1%	-5%
CC(=O)NCCCC(=O)NNC1CC(=O)N(c2cccc(Cl)c2)C1=O (stereo not drawn)	16%	-8%	-3%	?	11µM*
CCOc1ccccc1NC(=O)Cn1nc(N2CCN(c3ccccc3)CC2)ccc1=O	/	10%	/	/	3%
Fc1cc(F)cc(-c2c(-c3ccccc3)ncc3ccc(F)cc23)c1	-1%	-24%	/	-4%	45µM*
Cc1ccc(-c2noc(-c3ccc(N4CCOCC4)c([N+](=O)[O-])c3)n2)cc1	/	1%	/	/	-7%
COc1ccc(-c2nc3sc(CCNC(=O)C(=O)Nc4ccc(C)c(C)c4)c(C)n3n2)cc1	/	4%	/	/	0%
Cc1ccc(NC(=O)CN2C(=O)CCc3cc(S(=O)(=O)N4CCCCC4)ccc32)cc1N(C)C	/	-2%	/	/	3%
CCC1NC(C(=O)O)Cc2c1[nH]c1ccccc21 (stereo not drawn)	11%	-11%	/	-11%	40µM*
Cc1cc(SCNC(=O)c2ccccc2)ncn1	40%	-14%	11%	5%	14µM*
CCCCCC(=O)Cc1cc(O)cc2c1C(=O)Oc1cc(O)c(C(=O)O)c(CCCCC)c1O2	-8%	-2%	17%	9%	35µM*
COc1ccc(OC)c(CNC(=O)c2ccc(-c3nc(CSc4ccccc4)c(C)o3)cc2)c1	/	4%	/	/	-2%
Cc1c([N+](=O)[O-])cc(N2C(=O)C=CC2=O)cc1[N+](=O)[O-]	-9%	25µM*	/	-16%	/
CCOc1ccccc1NC(=O)c1cn(C2CCCC2)c(=O)c2c1c1ccccc1n2C	/	-3%	/	/	-2%
O=C(CCNc1cc(Cl)cc(Cl)c1)c1ccco1	6%	-4%	0%	?	?
CCOC(=O)N1CCC(NC(=O)CSCc2nc(-c3sccc3C)oc2C)CC1	-2%	5%	1%	5%	40µM*
CCCC(C)c1nnc(NC(=O)CCS(=O)(=O)c2ccccc2)s1 (stereo not drawn)	-3%	-15%	-2%	?	89µM*
COc1ccc2c(c1)c1c(c(=O)n(CCc3ccccc3)c(=O)n1Cc1ccc(Cl)cc1)n2C	/	-7%	/	/	-5%
CC(C)c1ccc(NC(=O)Cn2nnc(C(=O)NCc3ccc(Cl)cc3)c2N)cc1	/	0%	/	/	5%
COc1ccc(C2C(C(=O)c3ccccc3)N3c4ccccc4C=CC3C2[N+](=O)[O-])cc1 (stereo not drawn)	3%	-4%	3%	-7%	40µM*

Screening data as filed in PubChem.
